From publication PMC11006913

Experiments:
Assay in all cases: PBM; 200 nM protein, PBS
Conditions in all cases: dsDNA, one strand shown
HOXA2 [1] = target: HOXA2 (Homo sapiens, UniProt O43364 129-215, R185T)
HOXA2 [2] = target: HOXA2 (Homo sapiens, UniProt O43364 129-215, R185K)
HOXA2 [3] = target: HOXA2 (Homo sapiens, UniProt O43364 129-215, Y150S)
HOXA2 [4] = target: HOXA2 (Homo sapiens, UniProt O43364 129-215)
ALX1 = ALX1 (Homo sapiens, UniProt Q15699 118-204, L144R)
HOXA4 = HOXA4 (Homo sapiens, UniProt Q00056 201-287, W262F)
VAX1 [5] = target: VAX1 (Homo sapiens, UniProt Q5SQQ9 86-172, T142I)
CRX = CRX (Homo sapiens, UniProt O43186 26-111, R41L)
VAX1 [6] = target: VAX1 (Homo sapiens, UniProt Q5SQQ9 86-172)
VAX1 [7] = target: VAX1 (Homo sapiens, UniProt Q5SQQ9 86-172, K157R)
Chain of VAX1 (Homo sapiens, UniProt Q5SQQ9 86-172, K157R) (Q5SQQ9 86-172 K157R): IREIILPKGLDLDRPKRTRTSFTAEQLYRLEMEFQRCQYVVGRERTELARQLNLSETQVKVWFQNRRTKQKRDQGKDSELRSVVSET

Chain of HOXA2 (Homo sapiens, UniProt O43364 129-215, R185K) (O43364 129-215 R185K): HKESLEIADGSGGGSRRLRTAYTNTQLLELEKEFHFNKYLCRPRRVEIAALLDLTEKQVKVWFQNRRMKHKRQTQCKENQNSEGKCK
Chain of HOXA2 (Homo sapiens, UniProt O43364 129-215) (O43364 129-215): as the sequence (O43364 129-215 R185K) above, with K57R counted along it
Chain of HOXA2 (Homo sapiens, UniProt O43364 129-215, R185T) (O43364 129-215 R185T): as the sequence (O43364 129-215 R185K) above, with K57T counted along it
Chain of HOXA2 (Homo sapiens, UniProt O43364 129-215, Y150S) (O43364 129-215 Y150S): as the sequence (O43364 129-215 R185K) above, with Y22S, K57R counted along it
Chain of VAX1 (Homo sapiens, UniProt Q5SQQ9 86-172, T142I) (Q5SQQ9 86-172 T142I): as the sequence (Q5SQQ9 86-172 K157R) above, with T57I, R72K counted along it
Chain of VAX1 (Homo sapiens, UniProt Q5SQQ9 86-172) (Q5SQQ9 86-172): as the sequence (Q5SQQ9 86-172 K157R) above, with R72K counted along it
Chain of CRX (O43186 26-111 R41L): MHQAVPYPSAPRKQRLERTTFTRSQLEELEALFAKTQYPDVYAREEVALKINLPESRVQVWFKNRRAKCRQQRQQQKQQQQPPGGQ
Chain of HOXA4 (Q00056 201-287 W262F): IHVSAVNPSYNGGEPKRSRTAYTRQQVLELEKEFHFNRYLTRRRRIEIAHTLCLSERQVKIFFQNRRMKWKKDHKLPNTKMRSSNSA
Chain of ALX1 (Q15699 118-204 L144R): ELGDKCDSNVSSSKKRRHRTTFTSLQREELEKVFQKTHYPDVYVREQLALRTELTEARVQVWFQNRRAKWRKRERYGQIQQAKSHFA

Sequence: ACACTAAT
- binding signal (HOXA2 [1]): 11.5 upbm affinity estimate (log intensity, higher = more binding, comparable within an allelic series)
- binding signal (HOXA2 [2]): 12.6 upbm affinity estimate (log intensity, higher = more binding, comparable within an allelic series)
- binding signal (HOXA2 [3]): 10.9 upbm affinity estimate (log intensity, higher = more binding, comparable within an allelic series)
- binding signal (HOXA2 [4]): 11.3 upbm affinity estimate (log intensity, higher = more binding, comparable within an allelic series)

Sequence: CGAGAGGC
- binding signal (HOXA2 [1]): 7.16 upbm affinity estimate (log intensity, higher = more binding, comparable within an allelic series)
- binding signal (HOXA2 [2]): 10.3 upbm affinity estimate (log intensity, higher = more binding, comparable within an allelic series)
- binding signal (HOXA2 [3]): 10.4 upbm affinity estimate (log intensity, higher = more binding, comparable within an allelic series)
- binding signal (HOXA2 [4]): 7.01 upbm affinity estimate (log intensity, higher = more binding, comparable within an allelic series)

Sequence: CTGATTAA
- binding signal (HOXA2 [1]): 11.9 upbm affinity estimate (log intensity, higher = more binding, comparable within an allelic series)
- binding signal (HOXA2 [2]): 12.9 upbm affinity estimate (log intensity, higher = more binding, comparable within an allelic series)
- binding signal (ALX1): 11.1 upbm affinity estimate (log intensity, higher = more binding, comparable within an allelic series)
- binding signal (HOXA2 [3]): 10.8 upbm affinity estimate (log intensity, higher = more binding, comparable within an allelic series)
- binding signal (HOXA2 [4]): 11.5 upbm affinity estimate (log intensity, higher = more binding, comparable within an allelic series)

Sequence: GGAGGCGA
- binding signal (HOXA2 [1]): 7.15 upbm affinity estimate (log intensity, higher = more binding, comparable within an allelic series)
- binding signal (HOXA2 [2]): 10.6 upbm affinity estimate (log intensity, higher = more binding, comparable within an allelic series)
- binding signal (HOXA2 [3]): 10.4 upbm affinity estimate (log intensity, higher = more binding, comparable within an allelic series)
- binding signal (HOXA2 [4]): 7.38 upbm affinity estimate (log intensity, higher = more binding, comparable within an allelic series)

Sequence: CCCCCACC
- binding signal (HOXA2 [1]): 6.87 upbm affinity estimate (log intensity, higher = more binding, comparable within an allelic series)
- binding signal (HOXA2 [2]): 9.85 upbm affinity estimate (log intensity, higher = more binding, comparable within an allelic series)
- binding signal (HOXA2 [3]): 10.3 upbm affinity estimate (log intensity, higher = more binding, comparable within an allelic series)
- binding signal (HOXA2 [4]): 6.86 upbm affinity estimate (log intensity, higher = more binding, comparable within an allelic series)

Sequence: CGTCATTA
- binding signal (HOXA2 [1]): 12.3 upbm affinity estimate (log intensity, higher = more binding, comparable within an allelic series)
- binding signal (HOXA2 [2]): 13.2 upbm affinity estimate (log intensity, higher = more binding, comparable within an allelic series)
- binding signal (HOXA2 [3]): 10.8 upbm affinity estimate (log intensity, higher = more binding, comparable within an allelic series)
- binding signal (HOXA4): 11.4 upbm affinity estimate (log intensity, higher = more binding, comparable within an allelic series)
- binding signal (HOXA2 [4]): 12.3 upbm affinity estimate (log intensity, higher = more binding, comparable within an allelic series)

Sequence: CCACCCCC
- binding signal (HOXA2 [1]): 7.29 upbm affinity estimate (log intensity, higher = more binding, comparable within an allelic series)
- binding signal (HOXA2 [2]): 10.2 upbm affinity estimate (log intensity, higher = more binding, comparable within an allelic series)
- binding signal (HOXA2 [3]): 10.4 upbm affinity estimate (log intensity, higher = more binding, comparable within an allelic series)
- binding signal (HOXA2 [4]): 6.98 upbm affinity estimate (log intensity, higher = more binding, comparable within an allelic series)

Sequence: GTAATGAC
- binding signal (HOXA2 [1]): 12 upbm affinity estimate (log intensity, higher = more binding, comparable within an allelic series)
- binding signal (HOXA2 [2]): 13.1 upbm affinity estimate (log intensity, higher = more binding, comparable within an allelic series)
- binding signal (VAX1 [5]): 12.3 upbm affinity estimate (log intensity, higher = more binding, comparable within an allelic series)
- binding signal (HOXA2 [3]): 10.8 upbm affinity estimate (log intensity, higher = more binding, comparable within an allelic series)
- binding signal (HOXA2 [4]): 12.1 upbm affinity estimate (log intensity, higher = more binding, comparable within an allelic series)

Sequence: ACTAATGC
- binding signal (HOXA2 [1]): 10.2 upbm affinity estimate (log intensity, higher = more binding, comparable within an allelic series)
- binding signal (HOXA2 [2]): 12.2 upbm affinity estimate (log intensity, higher = more binding, comparable within an allelic series)
- binding signal (HOXA2 [3]): 10.7 upbm affinity estimate (log intensity, higher = more binding, comparable within an allelic series)
- binding signal (CRX): 10.1 upbm affinity estimate (log intensity, higher = more binding, comparable within an allelic series)
- binding signal (HOXA2 [4]): 10.5 upbm affinity estimate (log intensity, higher = more binding, comparable within an allelic series)

Sequence: AAGGCCCC
- binding signal (HOXA2 [1]): 7.25 upbm affinity estimate (log intensity, higher = more binding, comparable within an allelic series)
- binding signal (HOXA2 [2]): 10.3 upbm affinity estimate (log intensity, higher = more binding, comparable within an allelic series)
- binding signal (HOXA2 [3]): 10.3 upbm affinity estimate (log intensity, higher = more binding, comparable within an allelic series)
- binding signal (HOXA2 [4]): 7.19 upbm affinity estimate (log intensity, higher = more binding, comparable within an allelic series)

Sequence: TACTTTAA
- binding signal (HOXA2 [1]): 9.67 upbm affinity estimate (log intensity, higher = more binding, comparable within an allelic series)
- binding signal (HOXA2 [2]): 11.6 upbm affinity estimate (log intensity, higher = more binding, comparable within an allelic series)
- binding signal (HOXA2 [3]): 10.8 upbm affinity estimate (log intensity, higher = more binding, comparable within an allelic series)
- binding signal (HOXA2 [4]): 9.6 upbm affinity estimate (log intensity, higher = more binding, comparable within an allelic series)

Sequence: CCCCCCCG
- binding signal (HOXA2 [1]): 6.93 upbm affinity estimate (log intensity, higher = more binding, comparable within an allelic series)
- binding signal (HOXA2 [2]): 9.85 upbm affinity estimate (log intensity, higher = more binding, comparable within an allelic series)
- binding signal (HOXA2 [3]): 10.2 upbm affinity estimate (log intensity, higher = more binding, comparable within an allelic series)
- binding signal (HOXA2 [4]): 7.13 upbm affinity estimate (log intensity, higher = more binding, comparable within an allelic series)

Sequence: CAGCCACG
- binding signal (HOXA2 [1]): 7.22 upbm affinity estimate (log intensity, higher = more binding, comparable within an allelic series)
- binding signal (HOXA2 [2]): 10.5 upbm affinity estimate (log intensity, higher = more binding, comparable within an allelic series)
- binding signal (HOXA2 [3]): 10.4 upbm affinity estimate (log intensity, higher = more binding, comparable within an allelic series)
- binding signal (HOXA2 [4]): 7.24 upbm affinity estimate (log intensity, higher = more binding, comparable within an allelic series)

Sequence: CTACGCCC
- binding signal (HOXA2 [1]): 7.29 upbm affinity estimate (log intensity, higher = more binding, comparable within an allelic series)
- binding signal (HOXA2 [2]): 10.3 upbm affinity estimate (log intensity, higher = more binding, comparable within an allelic series)
- binding signal (HOXA2 [3]): 10.5 upbm affinity estimate (log intensity, higher = more binding, comparable within an allelic series)
- binding signal (HOXA2 [4]): 7.38 upbm affinity estimate (log intensity, higher = more binding, comparable within an allelic series)

Sequence: CCCCCGTC
- binding signal (HOXA2 [1]): 7.31 upbm affinity estimate (log intensity, higher = more binding, comparable within an allelic series)
- binding signal (HOXA2 [2]): 10.2 upbm affinity estimate (log intensity, higher = more binding, comparable within an allelic series)
- binding signal (HOXA2 [3]): 10.3 upbm affinity estimate (log intensity, higher = more binding, comparable within an allelic series)
- binding signal (HOXA2 [4]): 7.2 upbm affinity estimate (log intensity, higher = more binding, comparable within an allelic series)

Sequence: AGAATTAT
- binding signal (HOXA2 [1]): 9.79 upbm affinity estimate (log intensity, higher = more binding, comparable within an allelic series)
- binding signal (HOXA2 [2]): 11.6 upbm affinity estimate (log intensity, higher = more binding, comparable within an allelic series)
- binding signal (HOXA2 [3]): 10.7 upbm affinity estimate (log intensity, higher = more binding, comparable within an allelic series)
- binding signal (HOXA2 [4]): 9.68 upbm affinity estimate (log intensity, higher = more binding, comparable within an allelic series)

Sequence: GCAACCCC
- binding signal (HOXA2 [1]): 7.26 upbm affinity estimate (log intensity, higher = more binding, comparable within an allelic series)
- binding signal (HOXA2 [2]): 10.1 upbm affinity estimate (log intensity, higher = more binding, comparable within an allelic series)
- binding signal (HOXA2 [3]): 10.4 upbm affinity estimate (log intensity, higher = more binding, comparable within an allelic series)
- binding signal (HOXA2 [4]): 7.17 upbm affinity estimate (log intensity, higher = more binding, comparable within an allelic series)

Sequence: CTCATTAC
- binding signal (HOXA2 [1]): 12.5 upbm affinity estimate (log intensity, higher = more binding, comparable within an allelic series)
- binding signal (HOXA2 [2]): 13.2 upbm affinity estimate (log intensity, higher = more binding, comparable within an allelic series)
- binding signal (VAX1 [6]): 13 upbm affinity estimate (log intensity, higher = more binding, comparable within an allelic series)
- binding signal (VAX1 [5]): 12.7 upbm affinity estimate (log intensity, higher = more binding, comparable within an allelic series)
- binding signal (HOXA2 [3]): 10.8 upbm affinity estimate (log intensity, higher = more binding, comparable within an allelic series)
- binding signal (HOXA2 [4]): 12.3 upbm affinity estimate (log intensity, higher = more binding, comparable within an allelic series)
- binding signal (VAX1 [7]): 12.8 upbm affinity estimate (log intensity, higher = more binding, comparable within an allelic series)

Sequence: AATTGCTC
- binding signal (HOXA2 [1]): 10.4 upbm affinity estimate (log intensity, higher = more binding, comparable within an allelic series)
- binding signal (HOXA2 [2]): 12 upbm affinity estimate (log intensity, higher = more binding, comparable within an allelic series)
- binding signal (HOXA2 [3]): 10.6 upbm affinity estimate (log intensity, higher = more binding, comparable within an allelic series)
- binding signal (HOXA2 [4]): 10.2 upbm affinity estimate (log intensity, higher = more binding, comparable within an allelic series)

Sequence: AGTTAACG
- binding signal (HOXA2 [1]): 9.97 upbm affinity estimate (log intensity, higher = more binding, comparable within an allelic series)
- binding signal (HOXA2 [2]): 12.2 upbm affinity estimate (log intensity, higher = more binding, comparable within an allelic series)
- binding signal (HOXA2 [3]): 10.7 upbm affinity estimate (log intensity, higher = more binding, comparable within an allelic series)
- binding signal (HOXA2 [4]): 9.96 upbm affinity estimate (log intensity, higher = more binding, comparable within an allelic series)

Sequence: GGGAGCCC
- binding signal (HOXA2 [1]): 7.4 upbm affinity estimate (log intensity, higher = more binding, comparable within an allelic series)
- binding signal (HOXA2 [2]): 10.3 upbm affinity estimate (log intensity, higher = more binding, comparable within an allelic series)
- binding signal (VAX1 [6]): 7.23 upbm affinity estimate (log intensity, higher = more binding, comparable within an allelic series)
- binding signal (VAX1 [5]): 7.09 upbm affinity estimate (log intensity, higher = more binding, comparable within an allelic series)
- binding signal (HOXA2 [3]): 10.5 upbm affinity estimate (log intensity, higher = more binding, comparable within an allelic series)
- binding signal (HOXA2 [4]): 7.35 upbm affinity estimate (log intensity, higher = more binding, comparable within an allelic series)
- binding signal (VAX1 [7]): 7.13 upbm affinity estimate (log intensity, higher = more binding, comparable within an allelic series)

Sequence: CAATCACA
- binding signal (HOXA2 [1]): 9.53 upbm affinity estimate (log intensity, higher = more binding, comparable within an allelic series)
- binding signal (HOXA2 [2]): 11.8 upbm affinity estimate (log intensity, higher = more binding, comparable within an allelic series)
- binding signal (HOXA2 [3]): 10.8 upbm affinity estimate (log intensity, higher = more binding, comparable within an allelic series)
- binding signal (HOXA2 [4]): 9.4 upbm affinity estimate (log intensity, higher = more binding, comparable within an allelic series)
